Results filed as inconclusive are left out. The source made the active and inactive calls. Unless noted, calls come from the whole dose curve; as a rule, active = well fitted curve in either direction with a large enough effect (not every such curve was filed as active); inconclusive = small, poorly fitted or top-dose-only effect, or another doubt; inactive = flat fitted curve, though single readings scatter.
Legend:
[1] = AP1 Signaling Pathway (AID 357); conditions: ME-180 AP-1-bla reporter, EGF-induced, beta-lactamase ratio, 5 h; at 17.2 µM (top of the series) unless noted;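 note: ME-180 reporter cells stimulated with EGF at its EC50 level; % is set by controls: 0 for no effect and ±100 for the full control effect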
In short: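 Titration-series screen for positive or negative modulators of EC50 EGF-induced signaling in ME-180 cells carrying an AP-1-driven beta-lactamase reporter. After 5 hours at 37 degrees Celsius, CCF4 460nm/530nm emission ratio gave %Activity; AC50 values derived.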

[2] = NFAT Signaling Pathway (AID 444); conditions: Jurkat NFAT-bla M1, carbachol, beta-lactamase ratio, 5 h; at 17.2 µM (top of the series) unless noted;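 note: carbachol stimulus at about its EC50 of 1 µM final; % is set by controls: 0 for no effect and ±100 for the full control effect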
In short: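 Read-out: CCF4 FRET ratio (460 nm/530 nm) after 1 h RT dye loading, used for %activity and AC50 from titration series. Cells: Jurkat NFAT-β-lactamase/M1 line, treated with compound plus 1 uM carbachol for 5 h, 37 °C.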

[3] = Stat Signaling Pathway (AID 446); conditions: ME-180 SIE beta-lactamase reporter, IL-6 stimulated, 5 h; at 17.2 µM (top of the series) unless noted;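 note: ME-180 cervical cancer cells given 40 pM IL-6 alongside compound; SIE-controlled beta-lactamase reporter measured as 460/530 nm FRET emission ratio; % is set by controls: 0 for no effect and ±100 for the full control effect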
In short: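 ME-180 cells carrying a SIE-driven beta-lactamase reporter are stimulated with 40 pM IL-6 for 5 h at 37C in the presence of compound. The 460/530 nm FRET substrate ratio is read after 2.5 h at RT. Data are normalised to 300 pM IL-6 and to 125 nM JAK inhibitor controls.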

[4] = target: Glucocorticoid receptor (Homo sapiens) (UniProt P04150); assay: GR-GFP Redistribution (AID 450;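 active = compounds whose dose series gives a full or clear partial fitted curve of increased nuclear translocation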; note: potency is the fitted concentration of half-maximal effect); conditions: U2OS GR-GFP nuclear translocation, laser cytometry, 2 h; series mostly up to 20.6 µM
Sequence of Glucocorticoid receptor (Homo sapiens) (P04150 whole entry, looked up): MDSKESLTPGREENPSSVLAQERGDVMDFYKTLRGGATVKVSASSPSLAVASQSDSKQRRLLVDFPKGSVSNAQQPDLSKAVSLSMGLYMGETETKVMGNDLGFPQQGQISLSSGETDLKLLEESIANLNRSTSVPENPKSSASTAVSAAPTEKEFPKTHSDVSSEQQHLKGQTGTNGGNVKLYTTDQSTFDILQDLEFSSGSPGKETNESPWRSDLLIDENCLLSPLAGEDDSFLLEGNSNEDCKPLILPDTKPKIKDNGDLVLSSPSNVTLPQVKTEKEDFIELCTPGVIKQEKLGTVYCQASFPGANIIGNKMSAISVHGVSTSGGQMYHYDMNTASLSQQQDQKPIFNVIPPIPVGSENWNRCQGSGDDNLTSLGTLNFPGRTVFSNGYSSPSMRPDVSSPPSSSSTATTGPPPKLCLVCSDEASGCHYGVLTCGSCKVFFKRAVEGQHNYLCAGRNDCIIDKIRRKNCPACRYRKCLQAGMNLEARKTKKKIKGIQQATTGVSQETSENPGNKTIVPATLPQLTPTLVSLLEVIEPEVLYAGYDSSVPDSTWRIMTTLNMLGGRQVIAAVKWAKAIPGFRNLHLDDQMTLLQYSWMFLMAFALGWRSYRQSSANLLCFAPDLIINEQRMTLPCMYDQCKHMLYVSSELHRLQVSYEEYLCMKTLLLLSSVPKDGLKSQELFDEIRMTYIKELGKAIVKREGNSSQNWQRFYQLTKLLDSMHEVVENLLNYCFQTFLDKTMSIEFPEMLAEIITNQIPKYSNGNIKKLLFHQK

Cn1c2c(c(=O)n(C)c1=O)C(NC(=O)c1cccs1)(C(F)(F)F)C(=O)N2 (centres undefined)
inactive: activity change, negative = inhibition [1] -2.19% | activity change, negative = inhibition [2] 12.3% | activity, negative = inhibition [3] 5.6% | Potency [4] > 20.6 µM

COc1cc(OC)cc(C(=O)N2CCC(N3CCN(c4ccccc4)CC3)CC2)c1
inactive: activity change, negative = inhibition [1] 5.25% | activity change, negative = inhibition [2] -4.18% | activity, negative = inhibition [3] 4.25% | Potency [4] > 20.6 µM

CCCCOc1ccccc1/C=c1/sc2nc(-c3oc4ccccc4c3C)nn2c1=O
inactive: activity change, negative = inhibition [1] 4.54% | activity change, negative = inhibition [2] -23.5% | activity, negative = inhibition [3] -12.5% | Potency [4] > 20.6 µM

COC(=O)/C=c1/s/c(=C(\C#N)C(=O)NCc2ccco2)n(-c2ccccc2)c1=O
inactive: activity change, negative = inhibition [1] -2.83% | activity change, negative = inhibition [2] -25.7% | activity, negative = inhibition [3] 5.13% | Potency [4] > 20.6 µM

C=C(c1ccc(OCCO)cc1)c1ccc(OCCO)cc1
inactive: activity change, negative = inhibition [1] -5.64% | activity change, negative = inhibition [2] -1.3% | activity, negative = inhibition [3] -3.23% | Potency [4] > 20.6 µM

Cc1ccc(-n2c(N)c(C(N)=O)sc2=S)cc1
inactive: activity change, negative = inhibition [1] 6.9% | activity change, negative = inhibition [2] 9.14% | activity, negative = inhibition [3] -24.5% | Potency [4] > 20.6 µM

COC(=O)C1=C(C)N=C2SC(C)C(=O)N2C1c1ccc(C(=O)OC)cc1 (centres undefined)
inactive: activity change, negative = inhibition [1] -9.79% | activity change, negative = inhibition [2] -6.71% | activity, negative = inhibition [3] -11.1% | Potency [4] > 20.6 µM

Cn1c(=O)n(CCc2ccccc2)c(=O)c2c1ncn2Cc1ccccc1
inactive: activity change, negative = inhibition [1] -15.9% | activity change, negative = inhibition [2] -7.53% | activity, negative = inhibition [3] -18.1% | Potency [4] > 20.6 µM

CCOC(=O)C1=C(C)N=C2SC(C)C(=O)N2C1c1cccc(F)c1 (centres undefined)
inactive: activity change, negative = inhibition [1] -17.6% | activity change, negative = inhibition [2] 7.16% | activity, negative = inhibition [3] 1.84% | Potency [4] > 20.6 µM

CCCCCCn1c(C(C)O)nc2ccccc21 (centres undefined)
inactive: activity change, negative = inhibition [1] 0.304% | activity change, negative = inhibition [2] 5.62% | activity, negative = inhibition [3] -3.73% | Potency [4] > 20.6 µM

CN1CCN(C(=O)CSc2nc(-c3ccncc3)ccc2C#N)CC1
inactive: activity change, negative = inhibition [1] 2.77% | activity change, negative = inhibition [2] -14.8% | activity, negative = inhibition [3] 1.66% | Potency [4] > 20.6 µM

CC(=O)OC12CC3CC(C1)C(=NO)C(C3)C2
inactive: activity change, negative = inhibition [1] 9.34% | activity change, negative = inhibition [2] 1.23% | activity, negative = inhibition [3] 13.8% | Potency [4] > 20.6 µM

Cn1c(=O)c2c(nc(NCc3ccc4c(c3)OCO4)n2Cc2ccccc2)n(C)c1=O
inactive: activity change, negative = inhibition [1] -13.1% | activity change, negative = inhibition [2] 6.4% | activity, negative = inhibition [3] -25% | Potency [4] > 20.6 µM

CC(C)c1cc(NCCN2CCOCC2)n2c(nc3ccccc32)c1C#N
inactive: activity change, negative = inhibition [1] -4.92% | activity change, negative = inhibition [2] 6.15% | activity, negative = inhibition [3] 9.84% | Potency [4] > 20.6 µM

O=P(O)(c1ccccc1)c1ccccc1O
inactive: activity change, negative = inhibition [1] 6.62% | activity change, negative = inhibition [2] 7.27% | activity, negative = inhibition [3] 8.28% | Potency [4] > 20.6 µM

c1coc(-c2nnc3sc(C4CCCCC4)nn23)c1
inactive: activity change, negative = inhibition [1] -14.7% | activity change, negative = inhibition [2] -19.5% | activity, negative = inhibition [3] 6.55% | Potency [4] > 20.6 µM

COc1ccc(CCNC2CC(C)N(C)CC2C)cc1OC (centres undefined)
inactive: activity change, negative = inhibition [1] 2.19% | activity change, negative = inhibition [2] -14.9% | activity, negative = inhibition [3] 4.89% | Potency [4] > 20.6 µM

COc1ccc(C2C(C(C)=O)=C(O)C(=O)N2c2nccs2)cc1OC (centres undefined)
inactive: activity change, negative = inhibition [1] -6.01% | activity change, negative = inhibition [2] 21.8% | activity, negative = inhibition [3] 3.64% | Potency [4] > 20.6 µM

CCc1cc(=O)oc2cc(C)c(CN3CCCC(C)C3)c(O)c12 (centres undefined)
inactive: activity change, negative = inhibition [1] 1.74% | activity change, negative = inhibition [2] -12.2% | activity, negative = inhibition [3] -15.7% | Potency [4] > 20.6 µM

CCCCCOC(=O)Cc1c(C)nc(-c2ccccc2)[nH]c1=O
inactive: activity change, negative = inhibition [1] -3.29% | activity change, negative = inhibition [2] 8.16% | activity, negative = inhibition [3] 4.57% | Potency [4] > 20.6 µM

CCOC(=O)C1CCN(C(C)=C2C(=O)c3ccccc3C2=O)CC1
inactive: activity change, negative = inhibition [1] 2.67% | activity change, negative = inhibition [2] 4.7% | activity, negative = inhibition [3] 1.52% | Potency [4]

CCCCNC(=O)N1CCOCCOCCN(C(=O)NCCCC)CCOCCOCC1
inactive: activity change, negative = inhibition [1] 3.89% | activity change, negative = inhibition [2] 5.69% | activity, negative = inhibition [3] -1.16% | Potency [4] > 20.6 µM

CC(C)CN1C(=O)NC(NC(=O)c2cccnc2)(C(F)(F)F)C1=O (centres undefined)
inactive: activity change, negative = inhibition [1] -6.13% | activity change, negative = inhibition [2] 3.51% | activity, negative = inhibition [3] -1.02% | Potency [4] > 20.6 µM

O=C1N[C@@H](Cc2cnc[nH]2)C(=O)N2CCC[C@@H]12
inactive: activity change, negative = inhibition [1] 15.2% | activity change, negative = inhibition [2] -19.2% | activity, negative = inhibition [3] 4.85% | Potency [4] > 20.6 µM

CC1(C)Cc2c(C#N)c(SCc3nc4ccccc4[nH]3)nc(N3CCOCC3)c2CO1
inactive: activity change, negative = inhibition [1] -22.7% | activity change, negative = inhibition [2] 8.62% | activity, negative = inhibition [3] -16.1% | Potency [4] > 20.6 µM

Cc1c(O)c(CN2CCCC(C)C2)cc2c3c(c(=O)oc12)CCC3 (centres undefined)
inactive: activity change, negative = inhibition [1] 13.2% | activity change, negative = inhibition [2] -10.5% | activity, negative = inhibition [3] 6.92% | Potency [4] > 20.6 µM

CCOc1ccc(C2C(C(=O)c3ccc(C)o3)=C(O)C(=O)N2CCN2CCOCC2)cc1OC (centres undefined)
inactive: activity change, negative = inhibition [1] 0.475% | activity change, negative = inhibition [2] 4.63% | activity, negative = inhibition [3] 0.944% | Potency [4] > 20.6 µM

COC(=O)c1n[nH]c2ccccc12
inactive: activity change, negative = inhibition [1] 9.29% | activity change, negative = inhibition [2] 15.6% | activity, negative = inhibition [3] -6.08% | Potency [4] > 20.6 µM

COC(=O)c1ccccc1OCc1cccc(C)n1
inactive: activity change, negative = inhibition [1] -1.62% | activity change, negative = inhibition [2] -4.22% | activity, negative = inhibition [3] -5.73% | Potency [4] > 20.6 µM

CCC1CC2(C)NC(=O)c3c(sc4c3CC(C)(C)OC4)N2C1=O (centres undefined)
inactive: activity change, negative = inhibition [1] -7.1% | activity change, negative = inhibition [2] -20.5% | activity, negative = inhibition [3] -10.3% | Potency [4] > 20.6 µM

CN(C)CCCN1C(=O)C(O)=C(C(=O)c2cc3ccccc3o2)C1c1ccccn1 (centres undefined)
inactive: activity change, negative = inhibition [1] 7.64% | activity change, negative = inhibition [2] 7.35% | activity, negative = inhibition [3] -0.93% | Potency [4] > 20.6 µM

CN/C(=C/[N+](=O)[O-])NCCSCc1ccc(CN(C)C)o1
inactive: activity change, negative = inhibition [1] -15.4% | activity change, negative = inhibition [2] -27.6% | activity, negative = inhibition [3] -3.38% | Potency [4] > 20.6 µM

O=c1[nH]c(CN2CCCCC2)nc2c1C1(CCCCC1)Cc1ccccc1-2
inactive: activity change, negative = inhibition [1] 24.9% | activity change, negative = inhibition [2] 4.2% | activity, negative = inhibition [3] -5.46% | Potency [4] > 20.6 µM

CCOC(=O)C1=C(C)N=C2SC(C)C(=O)N2C1c1ccc(OC(C)=O)c(OC)c1 (centres undefined)
inactive: activity change, negative = inhibition [1] -14.1% | activity change, negative = inhibition [2] 10.3% | activity, negative = inhibition [3] -17.1% | Potency [4] > 20.6 µM

CCc1cc(=O)oc2cc(C)c(CN3CCCC3)c(O)c12
inactive: activity change, negative = inhibition [1] -8.92% | activity change, negative = inhibition [2] -9.64% | activity, negative = inhibition [3] -10.7% | Potency [4] > 20.6 µM

Cc1cc(=O)oc(C)c1C(=O)NCC(C)C
inactive: activity change, negative = inhibition [1] 0.878% | activity change, negative = inhibition [2] -1.32% | activity, negative = inhibition [3] 8.66% | Potency [4] > 20.6 µM
